Test results taken from PubChem BioAssay (EPA / NIEHS).
Values joined by “and” are separate entries in the source; they are usually repeats but may differ in a detail not shown here. Equal entries are not always repeated. Results filed as inconclusive are left out. A structure can be active in one record and inactive in another. Active and inactive are the calls of the source. Rule for the calls, unless noted: active = hit-call score of the fitted dose curve at least 0.9, where 1 is the maximum; inactive = score below 0.9.

How the values were obtained:
[1] = read-out: solute carrier (SLCO1B1), SLCO1B1 (gene 10599); experiment: LTEA_HepaRG_SLCO1B1: Life Technologies and Expression Analysis (LTEA) Assay for solute carrier (SLCO1B1) using HepaRG (AID 2283530); conditions: mRNA level, 48 h; actives raise or lower the signal
Method in brief: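 SLCO1B1 transcript read by qRT-PCR (Fluidigm arrays), normalized to three housekeeping genes, after 48 h chemical exposure of HepaRG cells; bidirectional concentration-response fitting versus 0.5% DMSO baseline. Eight-point half-log series, maximum 100 uM.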

[2] = read-out: sulfotransferase 2A1 (SULT2A1), SULT2A1 (gene 6822); experiment: LTEA_HepaRG_SULT2A1: Life Technologies and Expression Analysis (LTEA) Assay for sulfotransferase 2A1 (SULT2A1) using HepaRG (AID 2283531); conditions: mRNA level, 48 h; actives raise or lower the signal
Method in brief: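 HepaRG, 48 h chemical exposure, 8-pt half-log curve from 100 uM in 0.5% DMSO, duplicates. Readout: TaqMan qRT-PCR of SULT2A1 mRNA, housekeeping-normalized. Bidirectional fit vs DMSO baseline.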

[3] = read-out: Transforming Growth Factor (TGFB1), TGFB1 (gene 7040); experiment: LTEA_HepaRG_TGFB1: Life Technologies and Expression Analysis (LTEA) Assay for Transforming Growth Factor (TGFB1) Transporter using HepaRG (AID 2283533); conditions: mRNA level, 48 h; actives raise or lower the signal
Method in brief: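 qRT-PCR readout of TGFB1 transcript in HepaRG lysates, normalized to three housekeeping genes; gain or loss of signal fitted relative to 0.5% DMSO vehicle. Exposure: 48 h, 8-point curve from 100 uM, duplicate wells.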

[4] = read-out: TIMP1, TIMP1 (gene 7076); experiment: LTEA_HepaRG_TIMP1: Life Technologies and Expression Analysis (LTEA) Assay for TIMP1 using HepaRG (AID 2283534); conditions: mRNA level, 48 h; actives raise or lower the signal;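 note: TaqMan qRT-PCR signal normalized to ACTB GAPDH and POLR2A housekeeping genes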
Method in brief: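 HepaRG, 48 h exposure, 8-pt half-log series from 100 uM in 0.5% DMSO, duplicates; TIMP1 transcript by Fluidigm qRT-PCR, housekeeping-normalized; bidirectional curve fit vs DMSO baseline.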

[5] = read-out: Tumor necrosis factor receptor 1 (TNFRSF1A), TNFRSF1A (gene 7132); experiment: LTEA_HepaRG_TNFRSF1A: Life Technologies and Expression Analysis (LTEA) Assay for Tumor necrosis factor receptor 1 (TNFRSF1A) using HepaRG (AID 2283535); conditions: mRNA level, 48 h; actives raise or lower the signal
Method in brief: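 HepaRG, 48 h plating then 48 h chemical exposure, serum-free induction media; 8-pt CRC from 100 uM, half-log, 0.5% DMSO vehicle, duplicates. Readout: TaqMan qRT-PCR (Fluidigm), housekeeping-gene normalized; bidirectional fit vs DMSO.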

[6] = read-out: Thyroid Hormone Responsive (THRSP), THRSP (gene 7069); experiment: LTEA_HepaRG_THRSP: Life Technologies and Expression Analysis (LTEA) Assay for Thyroid Hormone Responsive (THRSP) using HepaRG (AID 2283536); conditions: mRNA level, 48 h; actives raise or lower the signal
Method in brief: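 THRSP transcript quantified by Fluidigm qRT-PCR against three housekeeping genes after 48 h chemical exposure of HepaRG cells in serum-free induction medium; eight-point half-log series, top 100 uM, 0.5% DMSO vehicle, duplicate wells.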

[7] = read-out: Cellular tumor antigen p53 (Homo sapiens) (UniProt P04637); experiment: LTEA_HepaRG_TP53: Life Technologies and Expression Analysis (LTEA) Assay for Tumor Protein P53 (TP53) using HepaRG (AID 2283537); conditions: mRNA level, 48 h; actives raise or lower the signal
Method in brief: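 TP53 transcript measured by qRT-PCR, normalized to three housekeeping genes, after 48 h treatment of human HepaRG cultures with chemicals from 100 uM downward in half-log steps (0.5% DMSO vehicle, serum-free induction medium). Up- or down-regulation fitted against DMSO.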

[8] = read-out: UDP glucuronosyltransferase (UGT1A1), UGT1A1 (gene 54658); experiment: LTEA_HepaRG_UGT1A1: Life Technologies and Expression Analysis (LTEA) Assay for UDP glucuronosyltransferase (UGT1A1) using HepaRG (AID 2283538); conditions: mRNA level, 48 h; actives raise or lower the signal
Method in brief: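 mRNA induction or loss of UGT1A1, by TaqMan qRT-PCR, in duplicate HepaRG wells after 48 h exposure to half-log dilutions topping at 100 uM; DMSO (0.5%) served as baseline.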

[9] = read-out: UDP glucuronosyltransferase (UGT1A6), UGT1A6 (gene 54578); experiment: LTEA_HepaRG_UGT1A6: Life Technologies and Expression Analysis (LTEA) Assay for UDP glucuronosyltransferase (UGT1A6) using HepaRG (AID 2283539); conditions: mRNA level, 48 h; actives raise or lower the signal
Method in brief: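 qRT-PCR readout of UGT1A6 mRNA (normalized to ACTB/GAPDH/POLR2A) in differentiated HepaRG cells after 48 h chemical exposure; 8 concentrations, top 100 uM, half-log steps, 0.5% DMSO. Bidirectional curve fit relative to DMSO baseline.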

[10] = read-out: X-box binding protein 1 (XBP1), XBP1 (gene 7494); experiment: LTEA_HepaRG_XBP1: Life Technologies and Expression Analysis (LTEA) Assay for X-box binding protein 1 (XBP1) using HepaRG (AID 2283540); conditions: mRNA level, 48 h; actives raise or lower the signal
Method in brief: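 HepaRG, 48 h exposure, 8-pt half-log CRC top 100 uM, 0.5% DMSO vehicle, duplicates. Readout: TaqMan qRT-PCR of XBP1 mRNA, housekeeping-normalised (ACTB/GAPDH/POLR2A); bidirectional fit vs DMSO baseline.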

[11] = LTEA_HepaRG_LDH_cytotoxicity: Cytotoxicity Assessment in the Life Technologies and Expression Analysis (LTEA) Assay (AID 2283563; active = hit-call score of the fitted dose curve at least 0.9, where 1 is the maximum;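 for AC50: LDH activity released into spent culture medium as a marker of cell death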)
Method in brief: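 HepaRG (human liver line), 48 h exposure, 8-pt half-log series from 100 uM, 0.5% DMSO vehicle, duplicates. Read-out: LDH in spent medium. Positive-direction fit vs DMSO baseline.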

[12] = ATG_XTT_Cytotoxicity: Cytotoxicity Assessment in the Attagene TRANS-FACTORIAL HepG2 Assay (AID 2283584; active = hit-call score of the fitted dose curve at least 0.9, where 1 is the maximum)
Method in brief: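 XTT readout of cell number in transfected HepG2 cells, 24 h post-dosing; DMSO serves as negative control and baseline, with activity taken as loss of viability signal.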

[13] = TOX21_p53_BLA_p2_viability: Viability Assessment in the Tox21 HCT-116 p53 Agonism Beta-lactamase Assay, Phase 2 (AID 2283591; active = hit-call score of the fitted dose curve at least 0.9, where 1 is the maximum;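 note: actives lower the ATP signal meaning cytotoxicity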)
Method in brief: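 Cytotoxicity readout: CellTiter-Glo ATP luminescence, 30 min at room temperature, after the beta-lactamase read. Cells were HCT116 exposed 16 h at 37C to compounds pin-transferred at 217-fold dilution from DMSO stocks.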

[14] = TOX21_p53_BLA_p3_viability: Viability Assessment in the Tox21 HCT-116 p53 Agonism Beta-lactamase Assay, Phase 3 (AID 2283593; active = hit-call score of the fitted dose curve at least 0.9, where 1 is the maximum;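 note: cells exposed to compound for 16 h before reading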)
Method in brief: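 Cellular ATP was quantified by CellTiter-Glo luminescence, read after 30 min at room temperature. Beforehand, HCT116 cells (4000/well) received compound 5 h post-seeding, 217-fold diluted from DMSO, then incubated 16 h at 37C.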

[15] = target: Cellular tumor antigen p53 (Homo sapiens) (UniProt P04637); experiment: TOX21_p53_BLA_p3_ratio: Tox21 HCT-116 p53 Agonism Beta-lactamase Assay, Ratio, Phase 3 (AID 2283596; active = hit-call score of the fitted dose curve at least 0.9, where 1 is the maximum)
Sequence of Cellular tumor antigen p53 (Homo sapiens) (P04637 whole entry, looked up): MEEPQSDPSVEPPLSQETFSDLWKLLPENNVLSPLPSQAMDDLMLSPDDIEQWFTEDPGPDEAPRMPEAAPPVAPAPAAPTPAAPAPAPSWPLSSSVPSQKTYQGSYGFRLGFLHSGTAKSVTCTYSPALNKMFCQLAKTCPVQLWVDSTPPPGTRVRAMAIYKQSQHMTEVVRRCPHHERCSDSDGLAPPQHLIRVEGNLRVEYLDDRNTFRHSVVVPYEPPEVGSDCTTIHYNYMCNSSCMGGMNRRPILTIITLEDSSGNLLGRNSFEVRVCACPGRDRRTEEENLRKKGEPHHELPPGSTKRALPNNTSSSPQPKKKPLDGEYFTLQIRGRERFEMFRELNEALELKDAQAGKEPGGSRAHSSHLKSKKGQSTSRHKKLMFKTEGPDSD
Method in brief: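 Cells were seeded at 4000/well, rested 5 h at 37C, then dosed with DMSO compound solutions (217-fold dilution) for 16 h. CCF4-AM substrate was loaded for 2 h at room temperature, and the 460/530 nm emission ratio was fitted for gain of signal versus DMSO.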

[16] = TOX21_p53_BLA_p4_viability: Viability Assessment in the Tox21 HCT-116 p53 Agonism Beta-lactamase Assay, Phase 4 (AID 2283597; active = hit-call score of the fitted dose curve at least 0.9, where 1 is the maximum;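 note: hits lower the luminescence signal meaning cytotoxicity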)
Method in brief: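 ATP content by CellTiter-Glo luminescence, 30 min RT, read after the beta-lactamase ratio step. Cells: HCT116, 4000/well, compound added after 5 h, exposure 16 h at 37C. Signal loss = reduced viability.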

[17] = target: Cellular tumor antigen p53 (Homo sapiens) (UniProt P04637); experiment: TOX21_p53_BLA_p5_ratio: Tox21 HCT-116 p53 Agonism Beta-lactamase Assay, Ratio, Phase 5 (AID 2283599; active = hit-call score of the fitted dose curve at least 0.9, where 1 is the maximum)
Method in brief: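 Beta-lactamase reporter ratio (blue 460 nm over green 530 nm, 405 nm excitation) after 2 h CCF4-AM loading, in HCT-116 cells exposed 16 h at 37 C to compounds pinned at 217-fold dilution. Increases relative to DMSO baseline scored.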

[18] = TOX21_p53_BLA_p5_viability: Viability Assessment in the Tox21 HCT-116 p53 Agonism Beta-lactamase Assay, Phase 5 (AID 2283600; active = hit-call score of the fitted dose curve at least 0.9, where 1 is the maximum)
Method in brief: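 ATP luminescence (CellTiter-Glo, 30 min, RT) served as the viability read-out, with loss of signal indicating cytotoxicity. Compounds in DMSO were pinned at a 217-fold dilution onto 4000 cells/well and incubated 16 h, 37C.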

[19] = read-out: Transforming Growth Factor (TGFA), TGFA (gene 7039); experiment: LTEA_HepaRG_TGFA: Life Technologies and Expression Analysis (LTEA) Assay for Transforming Growth Factor (TGFA) using HepaRG (AID 2283532); conditions: mRNA level, 48 h; actives raise or lower the signal
Method in brief: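 TGFA transcript quantified by qRT-PCR (Fluidigm arrays) against three housekeeping genes, after 48 hours chemical treatment of HepaRG cells. Top concentration 100 uM with half-log dilutions, 8 points, duplicates, 0.5% DMSO.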

[20] = target: Cellular tumor antigen p53 (Homo sapiens) (UniProt P04637); experiment: TOX21_p53_BLA_p2_ratio: Tox21 HCT-116 p53 Agonism Beta-lactamase Assay, Ratio, Phase 2 (AID 2283592; active = hit-call score of the fitted dose curve at least 0.9, where 1 is the maximum)
Method in brief: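 Readout: blue/green (460/530 nm) FRET emission ratio after 2 h CCF4-AM loading at room temperature, excitation 405 nm. HCT116 p53 bla cells, 16 h compound exposure at 37C, 5% CO2; agonist direction fitted against DMSO baseline.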

Measured: AC50

CC1(C)C(C=C(Cl)Cl)C1C(=O)OC(C#N)c1cccc(Oc2ccccc2)c1 (stereo unspecified)
active: [8] 17.3 µM
not listed: [19] | [20]
inactive: all other assays above

O=P(O)(O)CCCl
active: [7] 0.254 µM
not listed: [12] | [13] | [14] | [16]
inactive: all other assays above

O=C(Nc1ccccc1-c1ccc(Cl)cc1)c1cccnc1Cl
not listed: [12] | [20]
inactive: all other assays above

O=C1C2CC=CCC2C(=O)N1SC(Cl)(Cl)Cl (stereo unspecified)
inactive: [1] | [2] | [3] | [4] | [5] | [7] | [8] | [9] | [10] | [13] | [14] | [15] | [16] | [17] | [18]
active: [6] 16.2 µM | [11] 74.5 µM | [13] 25.6 µM | [15] 77.7 µM and 6.5 µM | [16] 18.1 µM | [17] 19.5 µM

CCN(CC)C(=O)C(C)Oc1cccc2ccccc12 (stereo unspecified)
active: [8] 12.9 µM | [10] 50 µM
not listed: [14] | [18]
inactive: all other assays above

COc1cc(Cl)c(OC)cc1Cl
active: [8] 2.69 µM
not listed: [12] | [13] | [14] | [16] | [18] | [20]
inactive: all other assays above

COCc1cnc(C2=NC(C)(C(C)C)C(=O)N2)c(C(=O)O)c1 (stereo unspecified)
inactive: [1] | [2] | [19] | [3] | [4] | [5] | [6] | [8] | [9] | [10] | [11]

CN=C=S
active: [10] 17.3 µM
not listed: [12] | [14] | [20]
inactive: all other assays above

Nc1cnn(-c2ccccc2)c(=O)c1Cl
active: [8] 50 µM
not listed: [12] | [14] | [16] | [17] | [19] | [20]
inactive: all other assays above

COP(=O)(OC)O/C(C)=C/C(=O)N(C)C
not listed: [12] | [14] | [15] | [16] | [18] | [19] | [20]
inactive: all other assays above

COc1cc(OC)nc(NC(=O)NS(=O)(=O)c2ncccc2OCC(F)(F)F)n1
active: [1] 9.92 µM
not listed: [12] | [18] | [19] | [20]
inactive: all other assays above
